From article PMC7826789 (International Journal of Molecular Sciences, 2021)

What was measured:
Settings in all cases: Compound Concentration (nM):1000
GRK1 = system: GRK1
GRK2 = system: T1, GRK2
T1 construct: gene ADRBK1

GRK3 = system: T2, GRK3
T2 construct: gene ADRBK2

GRK4 = system: GRK4
GRK7 = system: GRK7
GSK3A = system: GSK3A
GSK3B = system: GSK3B
HASPIN = system: T3, HASPIN
T3 construct: gene GSG2

HCK = system: HCK
HIPK1 = system: HIPK1
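Also: KINOMEscan scanMAX binding as percent activity remaining versus control; lower means stronger binding.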

Row | Structure (SMILES) | Percent Control (GRK1) | Percent Control (GRK2) | Percent Control (GRK3) | Percent Control (GRK4) | Percent Control (GRK7) | Percent Control (GSK3A) | Percent Control (GSK3B) | Percent Control (HASPIN) | Percent Control (HCK) | Percent Control (HIPK1)
1 | CN(C)c1cc2c(Nc3ccc4c(cnn4Cc4ccccc4)c3)ncnc2cn1 [GW282974X] | 78% | 100% | 86% | 100% | 97% | 98% | 100% | 82% | 57% | 78%
2 | CC1=C(C(=O)Nc2ccc3[nH]ncc3c2)C(c2ccc3ccccc3c2)CC(=O)N1 (stereo not drawn) [GSK270822A] | 78% | 38% | 17% | 100% | 100% | 100% | 100% | 96% | 68% | 87%
3 | Cl.O=C(Nc1ccc(Oc2ccc3[nH]c(NC(=O)c4ccccc4)nc3c2)cc1)Nc1cc(C(F)(F)F)ccc1F [GW709042A] | 99% | 100% | 97% | 100% | 100% | 100% | 99% | 92% | 71% | 94%
4 | CCn1c(-c2nonc2N)nc2c(C#CC(C)(C)O)nc(OCCNC)cc21.Cl [GSK949675] | 77% | 100% | 100% | 100% | 69% | 18% | 55% | 100% | 100% | 42%
5 | COc1ccc2cc(-c3c(-c4ccncc4)nc(-c4ccc(S(C)(=O)=O)cc4C)n3C)ccc2c1 [SB-633825] | 70% | 81% | 63% | 100% | 94% | 100% | 100% | 94% | 72% | 77%
6 | O=C(Nc1n[nH]c2nc(-c3ccc(O)cc3)c(Br)cc12)C1CC1 [SB-725317] | 100% | 100% | 100% | 100% | 100% | 7.5% | 0.5% | 100% | 100% | 22%
7 | COC(=O)Nc1nc2ccc(Oc3ccc(NC(=O)Nc4cc(C(F)(F)F)ccc4F)cc3)cc2s1.Cl [GW693917A] | 81% | 91% | 71% | 100% | 84% | 100% | 99% | 76% | 51% | 87%
8 | COc1cc2ncnc(Nc3ccc4c(cnn4Cc4ccccc4)c3)c2cc1OC.Cl [GW282449A] | 100% | 100% | 100% | 100% | 100% | 100% | 100% | 99% | 21% | 100%
9 | COc1ccc(COc2ccc(Cc3cnc(N)nc3N)cc2OC)cc1 [GW632580X] | 93% | 97% | 93% | 100% | 100% | 95% | 95% | 88% | 90% | 100%
